Measured values as given in the emibetuzumab library of Makowski et al. (2022).
Some of the results follow. How many sequences the whole screen found active is unknown.

B1: VH:VL chains; a variant is named by its letters at X, in order (parent)
chain 1: QVQLVQSGAEVKKPGASVKVSCKASGYTFTDYXMHWVRQAPGQGLEWMGXVNPNXXXTTYNQKFEGRVTMTTDTSTSTAYMELRSLRSDDTAVYYCARXNXLDXWGQGTTVTVSS
chain 2: DIQMTQSPSSLSASVGDRVTITCSVSSSVSSIYLHWYQQKPGKAPKLLIYSTSNLASGVPSRFSGSGSGTDFTLTISSLQPEDFATYYCQVYSGYPLTFGGGTKVEIK

Variants of: B1
Assay: yeast display scFab, FACS + sequencing
Details: with MET
Summary of the method: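 For FACS, yeast displaying a heavy-chain CDR mutant scFab library were labelled with 1 nM HGFR-Fc and anti-Myc (PBSB, 1% milk, 3 h, room temperature), and the top 50% antigen-positive cells were gated. Input and round-3 sorted populations were deep sequenced in two replicates. The binding call was positive for sequences occurring in both antigen-positive samples and negative for sequences occurring only in input.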

Variant	antigen binding call
FRERGSWV	binds
VRERGDWV	no binding
DREEGSWV	no binding
VTGEDAGD	no binding
YRGANSVF	binds
YREEGDVF	no binding
YRRGSSLF	binds
YRGGGSVF	binds
YRRGSSVF	binds
VTGGDDSA	no binding
VAGTGSSA	no binding
VGGGADGV	no binding
VEGAASWV	no binding
AAGRAYGA	no binding
YRRGGSVF	binds
YRTGAAAD	binds
YRTGASSD	binds
YAGGTSSD	no binding
YRTGAASD	binds
YRGAASSD	binds
YRRAADSD	no binding
DETGGSSD	no binding

Variant	antigen binding call
SEARSSGY	no binding
VTGEDSSD	no binding
FRGESSWD	binds
DRGGDDAD	no binding
FRGESSAD	binds
DRGGDVSD	no binding
FRGGDSAD	binds
VKGGNVGV	no binding
FRRRGSAA	binds
SRRRGSAA	binds
DRRRGSGA	no binding
FRRRGAAA	binds
FRRRGAVA	binds
VETEGDGF	no binding
VETGNSLV	no binding
FRRGGAAA	binds
FKGEGSLV	no binding
FKTKNYVV	no binding
FKARGALV	binds
FKGEGYGV	no binding
FKGEGDGV	no binding
FKKKDASV	binds

Variant	antigen binding call
FKRRSASV	no binding
FKARGASV	binds
SKTKSDAV	no binding
YAEESAGD	no binding
YKEGGSGD	binds
YKEGGAGD	binds
DKEGGAAD	no binding
DKEGGSLD	no binding
DATGGDAD	no binding
DTKAASGV	no binding
VEAGDDVV	no binding
YRRGDAGS	binds
DRAGDAGS	no binding
SRKKGDGS	no binding
SRRGGYVS	no binding
YRRGSASS	binds
YRRGSAGS	binds
SRRGSASS	binds
VEGGTDVV	no binding
VATGSSGA	no binding
YRRGGSGS	binds
YRRGSSGS	binds

Variant	antigen binding call
YAEKDFGV	no binding
ATAGSAAV	no binding
VRKGGVAV	no binding
VRGTGVAV	no binding
VRGRGVAV	binds
YRGRGVAV	binds
VKGRAYGV	no binding
VEGGGYGV	no binding
VEGRGDAV	no binding
VRGRGYGV	binds
YRAGGVAV	binds
VTTKGDVF	no binding
SEARSYVV	no binding
DTREGDAV	no binding
YKAGDAAA	binds
VKAKGAAA	binds
YKAKGAAA	binds
VEGGGAAA	no binding
VKAGSAAA	binds
VEAGDAAA	no binding
VKAGSDVA	no binding
YKAGDDGA	no binding

Variant	antigen binding call
DAGGGAVA	no binding
VTKETFSF	no binding
YEGGTDGA	no binding
STTRGAVA	no binding
ATTRGAVA	no binding
VKARNDLV	no binding
YRGRDDWF	no binding
YRGRDASF	binds
YRGRDAGF	binds
DAGKGSVD	no binding
STATADWV	no binding
VKGRADVD	no binding
FAGRGVGD	no binding
FRGRGDGD	binds
SAGRGVGS	no binding
YRGRGVGS	binds
YRGRGVGD	binds
FAGGGDGD	no binding
FRGRGVGD	binds
